Structures can show the parent of a compound that is named as a salt.
Experiments:
[1] = test system: S. cerevisiae SK1 pCDA2-eGFP (USY613), sporulating; assay: CDA2-GFP sporulation assay sensitivity score (z-score vs DMSO controls); higher = stronger inhibition of sporulation, active = hit call of the paper;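 also: active if sensitivity score above 5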
[2] = test system: S. cerevisiae NKY1551 his4x/his4B, sporulating; assay: HIS4 meiotic recombination assay sensitivity score (z-score vs DMSO controls); higher = stronger inhibition of sporulation/recombination, active = hit call of the paper;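 also: active if sensitivity score above 5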
[3] = test system: S. cerevisiae AD1-9 (efflux-pump deficient), vegetative growth in YPD; assay: growth sensitivity score (doubling time z-score vs DMSO controls); higher = slower growth, strongly negative scores also mark growth inhibition (complete suppression), active = hit call of the paper
In short: (§1)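 Saccharomyces cerevisiae strains BY4741 and AD1-9 were seeded in rich medium in microtiter plates at an OD600 of 0.065. Compounds were added at a 1:100 dilution of DMSO stock. Optical density was read every 15 min for 24 hours on a Tecan GENios reader. Average doubling time was the time taken to reach a set generation point divided by generation number, and the growth sensitivity score was (compound mean − DMSO-control mean)/DMSO-control SD, using eight DMSO controls per experiment.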

[4] = test system: S. cerevisiae BY4741 (wild-type), vegetative growth in YPD; assay: as above
In short: as §1

Structure (SMILES)	CDA2-GFP sporulation assay sensitivity score [1]	HIS4 meiotic recombination assay sensitivity score [2]	growth sensitivity score [3]	growth sensitivity score [4]
CN(C)CCN(Cc1ccccc1)c1ccccn1 [Tripelennamine hydrochloride] (stock concentration (mM, diluted 1:100): 10)	0.92 (inactive)	8.14 (active)	0.66 (inactive)	1.04 (inactive)
CC(=O)[C@]1(O)Cc2c(O)c3c(c(O)c2[C@@H](O[C@H]2C[C@H](N)[C@H](O)[C@H](C)O2)C1)C(=O)c1ccccc1C3=O [Idarubicin hydrochloride] (stock concentration (mM, diluted 1:100): 9.3)	-0.06 (inactive)	-2.94 (inactive)	174 (active)	128 (active)
CCOC(=O)[C@H](CCc1ccccc1)N[C@H]1CCc2ccccc2N(CC(=O)O)C1=O [Benazepril hydrochloride] (stock concentration (mM, diluted 1:100): 9.2)	-1.49 (inactive)	0.2 (inactive)	1.33 (inactive)	1.72 (inactive)
CCOc1cc(N)c(Cl)cc1C(=O)NCC1CN(Cc2ccc(F)cc2)CCO1 (centres undefined) [Mosapride citrate] (stock concentration (mM, diluted 1:100): 6.9)	1.67 (inactive)	-0.43 (inactive)	17.2 (active)	3.25 (active)
O=C(O)Cc1ccccc1Nc1c(Cl)cccc1Cl [Diclofenac] (stock concentration (mM, diluted 1:100): 10)	0.82 (inactive)	0.28 (inactive)	4.97 (active)	1.48 (inactive)
COc1cc(C)nc(-n2nc(C)cc2OC)n1 [Mepirizole] (stock concentration (mM, diluted 1:100): 10)	-1.87 (inactive)	-1.87 (inactive)	-0.94 (inactive)	-1.02 (inactive)
OC[C@H]1O[C@@H](Oc2cc(O)cc(/C=C/c3ccc(O)cc3)c2)[C@H](O)[C@@H](O)[C@@H]1O [Piceid] (stock concentration (mM, diluted 1:100): 10)	0.56 (inactive)	-1.14 (inactive)	0.32 (inactive)	-0.24 (inactive)
CC(C)(C)NC(=O)[C@@H]1C[C@@H]2CCCC[C@@H]2CN1C[C@@H](O)[C@H](Cc1ccccc1)NC(=O)[C@H](CC(N)=O)NC(=O)c1ccc2ccccc2n1 [Saquinavir mesylate] (stock concentration (mM, diluted 1:100): 8.8)	-0.34 (inactive)	-1.67 (inactive)	-2.2	2.5 (active)
CC(=O)OCC(CCn1cnc2cnc(N)nc21)COC(C)=O [Famciclovir] (stock concentration (mM, diluted 1:100): 10)	0.31 (inactive)	-0.43 (inactive)	-0.2 (inactive)	-1.36 (inactive)
Oc1ccc(/C=C/c2cc(O)cc(O)c2)cc1 [Resveratrol] (stock concentration (mM, diluted 1:100): 10)	5.86 (inactive)	1.16 (inactive)	-0.99 (inactive)	-0.21 (inactive)
Cc1ncc([N+](=O)[O-])n1CC(O)CCl (centres undefined) [Ornidazole] (stock concentration (mM, diluted 1:100): 10)	-0.66 (inactive)	-0.66 (inactive)	-0.62 (inactive)	-2.78
C=C1/C(=C\C=C2/CCC[C@]3(C)[C@@H]([C@H](C)CCCC(C)(C)O)CC[C@@H]23)C[C@@H](O)C[C@@H]1O [Calcitriol] (stock concentration (mM, diluted 1:100): 10)	3.05 (inactive)	2.18 (inactive)	21.1 (active)	-0.32 (inactive)
COC(=O)CCc1ccc(OCC(O)CNC(C)C)cc1 (centres undefined) [Esmolol hydrochloride] (stock concentration (mM, diluted 1:100): 9)	0.86 (inactive)	0.23 (inactive)	-2.29	-0.5 (inactive)
C/C=C1\[C@H]2C=C(C)C[C@]1(N)c1ccc(=O)[nH]c1C2 [Huperzine a] (stock concentration (mM, diluted 1:100): 10)	3.17 (inactive)	-0.7 (inactive)	1.24 (inactive)	-1.79 (inactive)
CCN(CC)CC(=O)Nc1c(C)cccc1C [Lidocaine] (stock concentration (mM, diluted 1:100): 9.6)	0.09 (inactive)	-2.75 (inactive)	-0.9 (inactive)	-0.16 (inactive)
CCS(=O)(=O)CCn1c([N+](=O)[O-])cnc1C [Tinidazole] (stock concentration (mM, diluted 1:100): 10)	1.26 (inactive)	-1.77 (inactive)	-0.62 (inactive)	-0.09 (inactive)
CCCCC1=NC2(CCCC2)C(=O)N1Cc1ccc(-c2ccccc2-c2nnn[nH]2)cc1 [Irbesartan] (stock concentration (mM, diluted 1:100): 10.1)	-0.17 (inactive)	-0.26 (inactive)	-0.82 (inactive)	-0.72 (inactive)
O=C(NCCN1CCOCC1)c1ccc(Cl)cc1 [Moclobemide] (stock concentration (mM, diluted 1:100): 10)	0.72 (inactive)	-1.83 (inactive)	0.15 (inactive)	-0.18 (inactive)
C#C[C@]1(O)CC[C@H]2[C@@H]3CCc4cc(O)ccc4[C@H]3CC[C@@]21C [Ethynylestradiol] (stock concentration (mM, diluted 1:100): 10)	6.44 (inactive)	-1.32 (inactive)	229 (active)	2.85 (active)
COc1cc([C@@H]2c3cc4c(cc3[C@@H](O[C@@H]3O[C@@H]5CO[C@@H](C)O[C@H]5[C@H](O)[C@H]3O)[C@H]3COC(=O)[C@H]23)OCO4)cc(OC)c1O [Etoposide] (stock concentration (mM, diluted 1:100): 10)	3.42 (inactive)	0.11 (inactive)	59.2 (active)	0.01 (inactive)
CC(C(O)c1ccc(O)cc1)N1CCC(Cc2ccccc2)CC1 (centres undefined) [Ifenprodil] (stock concentration (mM, diluted 1:100): 9.2)	16.1 (active)	4.63 (inactive)	44.9 (active)	3.06 (active)

From the supplement of paper PMC3414501
